The text below walks through data of PubChem BioAssay AID588458 (Sanford-Burnham Center for Chemical Genomics, 2011).

Each structure is given as a SMILES string. “And” between values parts separate entries of the source, which are not always exact repeats. Identical values can stand only once. Out of some 360,000 compounds screened, about 3,000 (0.83%) were called active. No stated cut-off is given here; in the data, active means inhibition above about 50%; inactive means the rest. What follows is part of a selection rich in actives, with near analogues and random picks from the rest. Where a structure was tested more than once in an assay, its records may differ in their call.

The target of this assay is DNA (cytosine-5)-methyltransferase 1 (Homo sapiens) (UniProt P26358). Briefly: inhibition of DNA methyltransferase DNMT1 – biochemical, molecular beacon, fluorescence, HinP1I cleavage, uHTS, primary screen (AID 588458). The note with it: at 10 µM, stronger effect = higher value.
Chain of DNA (cytosine-5)-methyltransferase 1 (Homo sapiens) (P26358 504-1616 limits assumed): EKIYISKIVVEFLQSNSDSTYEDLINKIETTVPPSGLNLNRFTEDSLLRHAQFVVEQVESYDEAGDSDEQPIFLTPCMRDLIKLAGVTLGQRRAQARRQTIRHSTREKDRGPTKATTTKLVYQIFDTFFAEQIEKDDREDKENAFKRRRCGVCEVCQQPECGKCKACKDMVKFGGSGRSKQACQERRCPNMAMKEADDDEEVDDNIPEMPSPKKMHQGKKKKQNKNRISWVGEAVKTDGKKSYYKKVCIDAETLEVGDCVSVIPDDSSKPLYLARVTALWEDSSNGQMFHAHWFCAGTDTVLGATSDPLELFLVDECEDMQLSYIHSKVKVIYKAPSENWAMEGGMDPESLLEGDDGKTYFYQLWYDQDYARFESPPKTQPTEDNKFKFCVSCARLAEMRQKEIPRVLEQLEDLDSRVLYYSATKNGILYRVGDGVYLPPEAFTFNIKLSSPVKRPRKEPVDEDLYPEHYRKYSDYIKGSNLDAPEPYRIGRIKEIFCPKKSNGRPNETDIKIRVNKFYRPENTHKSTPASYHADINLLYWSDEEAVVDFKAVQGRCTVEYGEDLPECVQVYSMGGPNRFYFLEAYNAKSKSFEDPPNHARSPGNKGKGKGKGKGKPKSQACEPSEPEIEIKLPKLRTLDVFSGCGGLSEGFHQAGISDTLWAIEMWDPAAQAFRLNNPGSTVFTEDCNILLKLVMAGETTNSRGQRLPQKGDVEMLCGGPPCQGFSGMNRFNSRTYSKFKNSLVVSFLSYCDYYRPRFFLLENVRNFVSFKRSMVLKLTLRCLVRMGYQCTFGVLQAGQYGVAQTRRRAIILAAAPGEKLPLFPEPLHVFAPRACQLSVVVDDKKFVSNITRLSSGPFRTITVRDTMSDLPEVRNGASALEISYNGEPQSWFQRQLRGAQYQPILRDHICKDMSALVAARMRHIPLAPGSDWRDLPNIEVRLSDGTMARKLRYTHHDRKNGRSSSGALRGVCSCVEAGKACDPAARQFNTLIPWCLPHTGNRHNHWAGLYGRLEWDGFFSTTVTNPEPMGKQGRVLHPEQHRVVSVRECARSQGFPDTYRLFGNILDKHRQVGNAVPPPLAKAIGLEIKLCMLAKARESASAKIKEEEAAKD
In the case of `CC1(C(=O)NS(=O)(=O)c2ccccc2)CCN1C(=O)C/C=C/c1ccccc1` (stereo unspecified), the inhibition (reported as % activation of signal) was 84.5% (active). As for `CCc1c(C)c2c(C)[nH]nc2oc1=O`, the figure is -3.15% (inactive); as for `O=C(CN1C(=O)c2cccnc2Oc2ccc(Cl)cc21)NCCc1ccccc1`, -0.09% (inactive). As for `CCOC(=O)N1CC=C2C(C#N)=C(N)C(C#N)(C#N)[C@H](c3cccs3)[C@H]2C1`, the figure is 70.4% (active); as for `N#CCC(=O)Nc1ccc(C(=O)OCC(=O)Nc2sc3c(c2C#N)CCCC3)cc1`, -11.8% (inactive). Consider `CCOC(=O)C1(Cc2ccc(Cl)cc2)CCN(C(=O)C2=NNC(=O)CC2)CC1`, for which the inhibition (reported as % activation of signal) is -1.13% (inactive). Regarding `Cc1cccc(C(=O)N2CCC(c3nc4ccccc4s3)CC2)c1`, the inhibition (reported as % activation of signal) is -3.99% (inactive). Turning to `CNc1cc(-c2c(OC)cccc2OC)ncn1`, the inhibition (reported as % activation of signal) was 5.78% (inactive). With `O=C(COC(=O)c1ccncc1)c1ccccc1`, the inhibition (reported as % activation of signal) is -0.53% (inactive). For `C/C=C\C=C\C(=O)N1CC2(CC(c3cccc(NC(=O)/C(C)=C\C)c3)=NO2)C[C@H]1C(N)=O` (stereo partly specified), the inhibition (reported as % activation of signal) was -7.28% (inactive). As for `O=C(NCc1ccco1)c1cnn2c(C(F)(F)F)cc(-c3ccco3)nc12`, the figure is -0.51% (inactive); as for `COc1ccccc1N(CC(=O)Nc1ccc(C(F)(F)F)cc1)S(C)(=O)=O`, 7.89% (inactive); as for `NC(=O)CCC(NS(=O)(=O)c1ccc(Cl)cc1)C(=O)NCc1ccccc1Cl` (stereo unspecified), 4.11% (inactive). Take `COc1ccc(CCNC(=O)CC2SC(=Nc3cc(C)cc(C)c3)NC2=O)cc1OC` (stereo unspecified): the inhibition (reported as % activation of signal) was 1.89% (inactive). As for `O=C(Cn1nnc(-c2ccccc2)n1)N/N=C/c1ccc(-c2ccc(Cl)cc2)o1`, the figure is 59.9% (active).

For the compound `CCOC(=O)c1cccc(NC(=O)C2CCCN(S(=O)(=O)c3cnc[nH]3)C2)c1` (stereo unspecified), the inhibition (reported as % activation of signal) was 76.5% (active). The value for `COc1cc2c(cc1O)C(SC)=NC(C)(C)C2` was 0.55% (inactive); that for `FC(F)(F)c1ccc(-c2cccc3c2C2CC3CCN2Cc2ccccc2)cc1` (stereo unspecified) was 5.02% (inactive). The value for `CSc1ncccc1C(=O)Nc1ccc(C)cn1` was -0.42% (inactive); that for `OCC[C@H]1C[C@H](O)[C@@H](O)[C@]2(CCCCO2)O1` was 5.49% (inactive).

In the case of `CC1CN(C(=O)c2cccc(NS(=O)(=O)c3ccc(Br)cc3)c2)CC(C)O1` (stereo unspecified), the inhibition (reported as % activation of signal) was 6.97% (inactive). `COc1cc(F)ccc1-c1cc(C(=O)NCC2CCCCC2)[nH]n1`: the inhibition (reported as % activation of signal) was -0.63% (inactive). As for `CC(C)(C)NC(=O)CSC(=Nc1ccccc1F)NC#N`, the figure is 52.8% (active). Take `COc1ccc2sc(-c3ccc(S(C)(=O)=O)cc3)c(-c3ccc(C(N)=O)cc3)c2c1`: the inhibition (reported as % activation of signal) is 86.5% (active). The value for `CCc1ccc(NC(=O)CS(=O)CC(=O)N2CCN(c3ccccc3F)CC2)cc1` (stereo unspecified) was 1.59% (inactive); that for `CC(C)(C)NC(=O)CSc1nnc(NC(=O)CCc2ccccc2)s1` was -0.32% (inactive); that for `CC(C)(C)n1nnc(CCc2nnn(C(C)(C)C)n2)n1` was 0.1% (inactive).

As for `CC(C)C[C@H](NC(=O)C1CC(=O)N(c2ccc3c(c2)OCCO3)C1)C(=O)NC1CCCC1` (stereo partly specified), the inhibition (reported as % activation of signal) is -0.87% (inactive). As for `CC1CCN(C2=NC(=O)/C(=C/c3cn[nH]c3-c3ccccc3)S2)CC1`, the figure is -3.21% (inactive). On to `CCN1CCN(c2ccc(S(=O)(=O)N3CCCCC3)cc2NC(=O)c2cccc(NC(C)=O)c2)CC1`, for which the inhibition (reported as % activation of signal) is -6.35% (inactive). The value for `O=C1N[C@@H](Cc2ccccc2)C(=O)N2[C@@H]3N(S(=O)(=O)c4ccc(F)cc4)c4ccccc4[C@]3(Br)C[C@@H]12` was -4.71% (inactive); that for `O=C(CCC1CCCN(C(=O)c2ccc(F)c(F)c2)C1)N1CCN(c2ccccn2)CC1` (stereo unspecified) was 3.2% (inactive). The value for `COc1ccc(S(=O)(=O)N2CCC(C(=O)NCCC(=O)Nc3ccccc3OC)CC2)cc1` was 3.13% (inactive); that for `COc1ccc2[nH]c(=O)c(-c3noc(-c4ccc(F)cc4)n3)cc2c1` was 95.2% (active); that for `O=C(CN1CCN(c2ncccn2)CC1)Nc1ccccc1C(F)(F)F` was 1.55% (inactive).

`Cc1nnc(N(Cc2ccco2)C(=O)c2ccno2)s1`: the inhibition (reported as % activation of signal) is -1.27% (inactive).

As for `CCOC(=O)c1cccc(NC(=O)c2ccc(F)cc2F)c1`, the inhibition (reported as % activation of signal) was 2.92% (inactive). With `CC1(C(=O)NCc2ccc3c(c2)OCO3)CCN1CCc1ccccc1` (stereo unspecified), the inhibition (reported as % activation of signal) was 0.65% (inactive).

In the case of `COc1ccc(Cl)cc1NC(=O)CCS(=O)(=O)c1ccc(Br)cc1`, the inhibition (reported as % activation of signal) was 94.1% (active). With `CC(C)CCNC(=O)c1ccc2c(Cl)c3c(nc2c1)CCC3`, the inhibition (reported as % activation of signal) was -1.49% (inactive). The value for `Cc1ccc2c(CN3CCN(S(=O)(=O)c4ccccc4C(F)(F)F)CC3)cc(=O)oc2c1` was -2.32% (inactive); that for `N#Cc1cccc(NC(=O)COC(=O)c2ccccc2C(=O)c2ccc(Cl)c([N+](=O)[O-])c2)c1` was -3.9% (inactive). On to `O=S(=O)(NCCc1ccc(Cl)cc1)c1cccs1`, for which the inhibition (reported as % activation of signal) is -0.79% (inactive). Take `O=C(NNC(=O)c1cc(-c2ccccc2Cl)nc2ccccc12)c1csc(N2CCOCC2)n1`: the inhibition (reported as % activation of signal) is 1.75% (inactive). As for `Cc1ccccc1CSCC(=O)NC(=O)NC(C)(C)C`, the figure is -1.56% (inactive); as for `CCCOc1ccc(F)cc1-c1cc(C(=O)Nc2ccc(F)cc2)[nH]n1`, -1.3% (inactive); as for `CC(=O)Nc1ccccc1Sc1ccc2c3c(cccc13)C(=O)N(c1ccc(C)cc1)C2=O`, 73.9% (active). `CCN(CC(=O)Nc1ccc(OC)cc1)C(=O)c1ccc(=O)n(Cc2ccccc2)n1`: the inhibition (reported as % activation of signal) was 4.56% (inactive). As to `CC(=O)N1CCN(C(=O)c2cc(-c3ccc(C)o3)nc3ccccc23)CC1`, the inhibition (reported as % activation of signal) is 1.05% (inactive). As for `CO/N=C(\C(=O)N[C@@H]1C(=O)N2C(C(=O)O)=C(COC(C)=O)CS[C@H]12)c1csc(N)n1` (stereo in doubt), the inhibition (reported as % activation of signal) was 20.2% (inactive) and 7.93% (inactive) and 65.2% (active). As for `O=C(NCCS(=O)(=O)c1ccc(Br)cc1)c1ccccc1Cl`, the figure is 2.79% (inactive); as for `O=C(COC(=O)CSc1nnc(-c2ccc(Cl)cc2)o1)Nc1cc(Cl)cc(Cl)c1`, 3.58% (inactive). Consider `O=C(Nc1nnc(C2COc3ccccc3O2)o1)c1ccc(F)cc1` (stereo unspecified), for which the inhibition (reported as % activation of signal) was 2.41% (inactive). As for `C=CC1=C(C(=O)O)N2C(=O)[C@@H](NC(=O)/C(=N\OCC(=O)O)c3csc(N)n3)[C@H]2SC1`, the figure is 81.2% (active); as for `O=C(CN1C(=O)/C(=C\c2ccccc2F)SC1=S)Nc1nc2ccccc2s1`, -44.4% (inactive); as for `CC1CCN(C(=O)C2CCN(S(=O)(=O)N3CCC4(CC3)OCCO4)CC2)CC1`, 1.13% (inactive). As for `O=C(Nc1ccccc1)c1cc2ccccc2[nH]1`, the figure is -1.95% (inactive); as for `OCCCC1CCCCN1Cc1nc(Cc2ccccc2Cl)no1` (stereo unspecified), 0.35% (inactive). As for `CC(C)C(NC(=O)c1c(F)cccc1F)C(=O)NCc1ccncc1` (stereo unspecified), the figure is 1.21% (inactive). Take `O=C(c1cccnc1)N(c1cc2sc(=O)oc2c2ccccc12)S(=O)(=O)c1ccccc1`: the inhibition (reported as % activation of signal) is -12.2% (inactive). The value for `Cc1ccc2cc(C)c(N3CCN(c4ccc(F)cc4)CC3)nc2c1` was 2.96% (inactive); that for `CCN(CC)c1ccc(NC(=O)c2ccc(Cl)nc2)cc1` was -2.12% (inactive). As for `COc1ccc(CCNC(=O)C(=O)NCC2OCCN2S(=O)(=O)c2ccc(OC)c(C)c2)cc1` (stereo unspecified), the inhibition (reported as % activation of signal) was -5.69% (inactive).

As to `CC1CN(C(=O)c2ccccc2NS(=O)(=O)c2cccc([N+](=O)[O-])c2)CC(C)O1` (stereo unspecified), the inhibition (reported as % activation of signal) is 65.4% (active). In the case of `N#Cc1ccccc1CN1C(=O)S/C(=C/c2cccn2-c2cccc(C(=O)O)c2)C1=O`, the inhibition (reported as % activation of signal) was 102% (active). The value for `O=C(NCCc1cccc(F)c1)C1CC(O)CN1C(=O)Nc1ccccc1` (stereo unspecified) was 7.51% (inactive); that for `CC(C)Oc1ccc(CC(=O)NNC(=S)Nc2ccc(Br)cc2)cc1` was -8.54% (inactive).

As to `CCCCc1ccc(S(=O)(=O)NC(=O)C2(C)CCN2C(=O)c2ccccc2)cc1` (stereo unspecified), the inhibition (reported as % activation of signal) was -0.05% (inactive). On to `Cc1cc(=O)oc2cc(OCC(=O)Nc3nnc(C4CC4)s3)ccc12`, for which the inhibition (reported as % activation of signal) is -3.06% (inactive). Turning to `CCCCC(=O)Nc1c2c(nn1-c1ccc([N+](=O)[O-])cc1)CS(=O)(=O)C2`, the inhibition (reported as % activation of signal) was 0.28% (inactive). For the compound `O=C(NNS(=O)(=O)c1ccccc1C(F)(F)F)c1cc2ncc(C(F)(F)F)cc2s1`, the inhibition (reported as % activation of signal) is 5.47% (inactive). Consider `COc1ccc(C2=NOC3(CC(=O)N(c4ccc(Cl)cc4)C3=O)C2)c(OC)c1` (stereo unspecified), for which the inhibition (reported as % activation of signal) was -6.34% (inactive). As for `O=C(/C=C/c1cnc2ccccc2n1)NC1CCCCCC1`, the figure is -5.96% (inactive); as for `COc1ccc(C(=O)N2CCN(c3ccc(C(C)=O)cc3F)CC2)cc1S(=O)(=O)NC1CC1`, 3.83% (inactive). On to `C[C@H]1CN([C@@H](C)CO)C(=O)CCCn2cc(nn2)CO[C@@H]1CN(C)S(=O)(=O)c1ccccc1C#N`, for which the inhibition (reported as % activation of signal) is 8.79% (inactive). With `CC1(C(=O)NCc2ccc(F)c(F)c2)Cc2c(-c3ccc4c(c3)OCO4)ccnc2O1` (stereo unspecified), the inhibition (reported as % activation of signal) was -0.89% (inactive). For `COc1ccccc1-c1oc2ccccc2c1C#CCCCCO`, the inhibition (reported as % activation of signal) was -0.24% (inactive).

On to `CCCNC(=O)C(=O)Nc1cc2c3c(c1)CCC(=O)N3CCC2`, for which the inhibition (reported as % activation of signal) was -0.17% (inactive). Regarding `CC(Oc1ccccc1)C(=O)Nc1oc(-c2ccco2)c(-c2ccco2)c1C#N` (stereo unspecified), the inhibition (reported as % activation of signal) is 63.1% (active). As for `COc1ccc(NC(=O)COC(=O)c2ccncc2)c(OC)c1`, the figure is 7.14% (inactive).

Regarding `CC(c1nnc(SCC(=O)Nc2sccc2C#N)n1-c1ccc(Cl)cc1)N(C)C` (stereo unspecified), the inhibition (reported as % activation of signal) is -2.07% (inactive).

As to `CCCc1nc(-c2cc3cc(C)ccc3[nH]c2=O)no1`, the inhibition (reported as % activation of signal) is -2.69% (inactive). With `CC(C)(C)c1ccc(S(=O)(=O)N2CCN(C(=O)c3ccc4c(c3)C(=O)N(Cc3ccncc3)C4=O)CC2)cc1`, the inhibition (reported as % activation of signal) was -1.88% (inactive). In the case of `O=C(CSc1nc2ccccc2c(=O)[nH]1)Nc1nc(-c2ccc(Br)cc2)cs1`, the inhibition (reported as % activation of signal) is 93.2% (active). Turning to `Cc1cccc(CC(=O)N2CCN=C2SCc2ccc([N+](=O)[O-])cc2)c1`, the inhibition (reported as % activation of signal) was -5.45% (inactive).

For the compound `CCC(C)Cn1c(O)cc2nn(-c3nc4ccccc4s3)c(=O)c-2c1C` (stereo unspecified), the inhibition (reported as % activation of signal) was 52.2% (active).
